Results from PubChem BioAssay AID624040 (The Scripps Research Institute Molecular Screening Center, 2012).
Screen size: about 360,000 compounds; about 2,100 (0.58%) were called active. Many of the other results were omitted from the sample, so actives are more common in it than they were. A number with no mark means an inactive call.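 The calls were made as follows: active = inhibition above a per-plate cutoff, the mean of that plate's test compounds plus 3 SD (cut at about 27% in these data); inactive = the rest.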

The compounds below were run against Muscarinic acetylcholine receptor M5 (Homo sapiens) (UniProt P08912) (assay: human M5 muscarinic receptor antagonists, primary screen, CHO cells, Fluo-8 calcium fluorescence (AID 624040;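 also: 0% = acetylcholine EC80 with DMSO and 100% = DMSO without agonist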)). Conditions: CHO-hM5 cells, ACh EC80, at 3 µM, stronger effect = higher value.
Chain of Muscarinic acetylcholine receptor M5 (Homo sapiens) (P08912 whole entry, looked up): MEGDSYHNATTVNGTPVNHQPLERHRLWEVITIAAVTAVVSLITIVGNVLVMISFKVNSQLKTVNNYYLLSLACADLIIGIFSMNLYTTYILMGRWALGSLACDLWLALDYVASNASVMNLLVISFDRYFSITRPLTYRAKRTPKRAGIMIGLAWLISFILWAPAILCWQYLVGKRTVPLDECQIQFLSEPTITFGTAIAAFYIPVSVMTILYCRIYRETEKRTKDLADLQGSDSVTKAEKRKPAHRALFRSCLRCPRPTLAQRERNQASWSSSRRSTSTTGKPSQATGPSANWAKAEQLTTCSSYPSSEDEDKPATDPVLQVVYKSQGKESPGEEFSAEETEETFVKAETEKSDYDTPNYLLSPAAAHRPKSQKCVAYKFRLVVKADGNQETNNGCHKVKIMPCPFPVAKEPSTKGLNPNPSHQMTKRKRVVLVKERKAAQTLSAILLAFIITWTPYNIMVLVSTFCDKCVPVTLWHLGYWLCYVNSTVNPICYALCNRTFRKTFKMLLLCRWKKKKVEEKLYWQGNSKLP
COc1cccc(/C=C2\SC(=N)N(c3ccc(F)cc3)C2=O)c1 gave an inhibition of 11%. Cc1cc2oc(=O)cc(CN3CCN(S(=O)(=O)c4cccs4)CC3)c2cc1C(C)C gave an inhibition of 6.3%. COc1cccc(CNC(=O)CCC2CCCN(C(=O)c3cc(C)[nH]n3)C2)c1 (configuration not stated) was tested, and the inhibition was 32.7% (active). NC(=O)C1(N2CCCCC2)CCN(C2CC(=O)N(Cc3ccc(N4CCCC4=O)cc3)C2=O)CC1 (configuration not stated) was tested, and the inhibition was -5.49%. In the case of O=C(CSc1nccc(=O)[nH]1)Nc1ccc(N2CCOCC2)c(Cl)c1, the inhibition is reported as 12.6%. COc1ccccc1C(CNC(=O)c1cccc(S(=O)(=O)Nc2ccc(F)cc2)c1)N(C)C (configuration not stated) was tested, and the inhibition was 98% (active). For CC(C)(C)N(CC#CCC(O)(c1ccccc1)C1CCCC1)CCO (configuration not stated), the inhibition was 8.39%. Work on O=C(NC(=S)Nc1ccc(Cl)cc1Cl)C1CC1 yielded an inhibition of 6.51%. In the case of OC[C@@H]1CN(Cc2ccc3c(c2)OCO3)C[C@H](n2cnc3c(NCc4ccco4)ncnc32)O1, the inhibition is reported as -1.64%. Work on Cc1cc(CN(C)C(=O)c2cc(COc3ccc(C)c(C)c3)on2)n[nH]1 yielded an inhibition of -7.18%. For COc1cc(C)nc(N2CCCC(C(=O)NCC(C)C)C2)n1 (configuration not stated), the inhibition was -3.29%. Nc1c(Cl)cc(-c2csc(N3CCCC3c3nc4cc(Cl)c(Cl)cc4n3CCOCCO)n2)cc1Cl (configuration not stated) showed an inhibition of 15.2%. CN(C)Cc1ccccc1C1(O)c2ccccc2CSc2ccccc21 (configuration not stated) showed an inhibition of 18.8%. With O=C(/C=C(O)/C=C/c1ccc(O)cc1)/C=C/c1ccc(O)cc1 the inhibition was 54.8% (active). In the case of C=CCN(c1ccccc1C(=O)NCC(=O)OCC)S(=O)(=O)c1ccc(C)cc1, the inhibition is reported as 3.91%. In the case of CCC(C)(C)NC(=O)CN(C(=O)C(=O)Nc1ccc2c(c1)OCCO2)C(C)(C)CC, the inhibition is reported as 1.43%. COc1cccc(CNC(=O)CCC2CCCN(C(=O)c3ccc(F)c(Cl)c3)C2)c1 (configuration not stated) was tested, and the inhibition was -0.63%. For Cc1ccccc1NS(=O)(=O)CCCCC(Cl)(Cl)Cl, the inhibition was 3.5%. O=C(Oc1ccc(-c2nnco2)cc1)c1ccc(F)c(S(=O)(=O)N2CCOCC2)c1 was tested, and the inhibition was 27.2% (active). In the case of Cc1cc(-c2ccc(S(=O)(=O)N3CCN(c4cccc(C(F)(F)F)c4)CC3)s2)on1, the inhibition is reported as 53.9% (active). Work on O=C(NC(=S)NC1CCS(=O)(=O)C1)c1cccc([N+](=O)[O-])c1 (configuration not stated) yielded an inhibition of -3.13%. CCOc1ccc(-n2c(N)c(C(=O)NCC3CCCO3)sc2=S)cc1 (configuration not stated) showed an inhibition of 3.05%. Work on Fc1ccc(COc2cccc(-c3n[nH]c(=S)o3)c2)cc1 yielded an inhibition of 8.85%. COC(=O)c1ccccc1NC(=O)CN(Cc1ccc(Cl)cc1)S(C)(=O)=O was tested, and the inhibition was 5.2%. In the case of COc1ccccc1C(CNC(=O)c1cccc(NS(=O)(=O)c2ccc(Br)cc2)c1)N(C)C (configuration not stated), the inhibition is reported as 93.8% (active). Work on CC(=O)N1CCC(N(C(=O)Nc2ccc(Cl)cc2)C(C)C)CC1 yielded an inhibition of 12.4%. CN1CCN(C(=O)C2=C[C@H](c3ccc4c(c3)OCO4)C[C@H](OCc3ccc(CO)cc3)O2)CC1 gave an inhibition of 3.48%. With COCCn1c(SCC(=O)Nc2cc(OC)ccc2OC)nc2c(c1=O)SC(C)C2 (configuration not stated) the inhibition was 3.68%. For N#Cc1c(NC(=O)c2ccc(N3CCOCC3)c([N+](=O)[O-])c2)sc2c1CCCC2, the inhibition was 2.95%. Compound COC(=O)[C@]12CCCCC=C1N(CCC1=CCCCC1)C(=O)[C@H](CC(=O)N1CCSCC1)C2 has an inhibition of 1.29%. Compound O=C(O)CCC(=O)Nc1ccc(OCC2CCCO2)cc1 (configuration not stated) has an inhibition of -4.56%. O=C(NNS(=O)(=O)c1ccc(Cl)cc1)C1CCN(Cc2ccccc2)CC1 was tested, and the inhibition was 40.5% (active). In the case of CCCCCc1c(-c2cccc(Br)c2)ncn1CCc1ccccc1OC, the inhibition is reported as -1.26%. Compound CC1CN(c2nc(-c3ccccc3)nnc2-c2ccccc2)CC(C)O1 (configuration not stated) has an inhibition of 0.03%. Cc1cccc(C(=O)NCC(=O)OCC(=O)N(C)CC(=O)Nc2ccccc2Cl)c1 showed an inhibition of 9.75%. Compound CC(C)NS(=O)(=O)c1ccc(OCC(=O)NC2CCCCCC2)cc1 has an inhibition of 1.3%. Work on COc1ccc(C(c2nnnn2C2CCCCC2)N2CCN(c3ccccc3F)CC2)cc1 (configuration not stated) yielded an inhibition of -15.7%. Cc1ccc(-c2cnc(C(O)c3cccc(C)c3C)[nH]2)cc1 (configuration not stated) gave an inhibition of -3.72%. Work on COCCn1c(C)cc(C(=O)CSc2nc3ccccc3c(=O)n2C(C)COC)c1C (configuration not stated) yielded an inhibition of 9.46%. With CCCn1nc(NC(=O)C(C)C)c2cc3cc(OC)ccc3nc21 the inhibition was 14.6%. Compound O=C1CS(=O)CN1c1ccc(Oc2ccccc2)cc1 (configuration not stated) has an inhibition of -0.11%. CC(C)(C)c1cc2cccnc2n1Cc1cccc(F)c1 gave an inhibition of -7.37%. CCOc1ccc(CN2CCNC(=O)C2CC(=O)NCCCC2CCCC2)cc1 (configuration not stated) was tested, and the inhibition was 9.04%. Compound O=C(CCc1ccc(S(=O)(=O)N2CCOCC2)cc1)NN=C1CCCCCCC1 has an inhibition of -2.08%. COc1cccc(OCC(=O)NCCS(=O)(=O)N2CCN(c3ccccc3)CC2)c1 showed an inhibition of -6.65%. For CC(C)N(Cc1nc(-c2ccc3c(c2)OCO3)no1)CC1CCC(=O)N1 (configuration not stated), the inhibition was 16%. OC[C@@H]1CN(C2CCCC2)C[C@H](n2cnc3c(NC4CCC4)ncnc32)O1 showed an inhibition of 9.41%. OC[C@@H]1CN(Cc2ccc(F)cc2)C[C@H](n2cnc3c(NC4CCCC4)ncnc32)O1 gave an inhibition of 4.45%. In the case of OC[C@@H]1CN(Cc2ccc(-c3ccccc3)cc2)C[C@H](n2cnc3c(NC4CCCC4)ncnc32)O1, the inhibition is reported as 31.4% (active). Work on O=C(NNC(=S)Nc1ccccc1)c1cccc(S(=O)(=O)N2CCOCC2)c1 yielded an inhibition of -3.26%. For Cc1ccc(C(=O)NCC(=O)OCC(=O)NC2CCCCCCC2)cc1, the inhibition was 7.24%. COCCn1c(SCC(=O)Nc2ccccc2F)nc2c(c1=O)SCC2 was tested, and the inhibition was -1.26%. COCCn1c(SCC(=O)Nc2ccc(F)cc2F)nc2c(c1=O)SCC2 gave an inhibition of -2.37%. Cc1cccc(CSc2nc3c(c(=O)n2C)SCC3)c1 was tested, and the inhibition was 36.1% (active). With CN(CCCNC(=O)CN1C(=O)CC(C)(C)S(=O)(=O)c2ccccc21)C1CCCCC1 the inhibition was 3.09%. CC1(C)C2CC=C(/C=N/NC(=O)C3CC3)C1C2 (configuration not stated) was tested, and the inhibition was -4.33%. Work on COc1cc(C(=O)N2CCN(S(=O)(=O)c3ccc(C(C)C)cc3)CC2)ccc1OCC(=O)N1CCOCC1 yielded an inhibition of -6.27%.
